Screens from PubChem.
NS3h inh CB = blocks HCV NS3 helicase binding to DNA. NS3h Cy5-dT15 DNA binding, fluorescence polarization. inhibition, % at 100 µM. hit rate 1.6% among 16,000. AID 687043;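 active = inhibition above the average over every tested compound plus 3 SD, cut at about 40% in these data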
Cy5 interf NS3h = enhances or quenches Cy5 fluorescence in NS3h assay. Cy5-dT15 DNA with NS3h, fluorescence interference; actives lie on both sides; signal over control mean, under 1 quenches. fluorescence interference ratio at 100 µM. hit rate 6% among 16,000. AID 720488;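 active = compound fluorescence over control fluorescence at most 0.8, a quencher, or at least a set upper limit, an enhancer; inactive = ratio between 0.8 and the set upper limit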
* marks the source's active call; other numbers are inactive results. Only some compounds are listed: those with a hit (about 6.9% of all), similar ones and a draw of the others.

SMILES	NS3h inh CB	Cy5 interf NS3h
O=C1NC(=O)N(c2ccccc2)C(=O)/C1=C\c1cccc(OCc2ccccc2F)c1	14	1
CCOc1ccc(NC(=O)CSc2nnc(-c3ccc(OC)cc3)o2)cc1	20	0.74*
O=C(ON1C(=O)c2ccccc2C1=O)c1ccccc1[N+](=O)[O-]	-9	0.88
CCOC(=O)C1=C(O)/C(=C/N(C)C)N=C1C	-5	1.1
CC1=C(C(=O)OCCc2ccccc2)C(c2cccc(Cl)c2)CC(=O)N1 (stereo not given)	7	1
CCOc1cc(OCC)cc(C(=O)Nc2c(C)cccc2C)c1	6	1
COc1ccc(C(=O)CC(c2ccc(C(C)C)cc2)S(=O)(=O)c2ccc(C)cc2)cc1 (stereo not given)	18	0.73*
O=C1c2cccc3cccc(c23)C(=O)N1/N=C\c1ccc(Br)cc1	-53	0.86
Cc1ccccc1NC1=C(Cl)C(=O)N(c2cccc(Cl)c2Cl)C1=O	0	1
CC12CC3(C)CC(C)(C1)CC(C(N)=O)(C2)C3	2	0.96
N#Cc1ccc2c(c1)nc1c3cccc4cccc(c(=O)n21)c43	-4	0.65*
CCC1=NN(C(=O)c2ccccc2)C(O)(c2ccc(Br)cc2)C1 (stereo not given)	10	0.76*
Cc1nc2sc(C(=O)c3ccc(Br)cc3)c(N)c2c(C)c1C	10	0.97
CC(NC(=O)C(=O)NCC1CCCO1)c1ccccc1 (stereo not given)	-2	0.64*
O=C(Nc1ccccc1C(F)(F)F)c1cnn2c(C(F)(F)F)cc(-c3ccccc3)nc12	12	1.1
NC(N)=NS(=O)(=O)c1ccc(NC(=S)NC(=O)c2ccc(F)cc2)cc1	10	1
CN1CCN(C(=O)c2ccccc2NC(=O)CN2C(=O)c3ccccc3C2=O)CC1	10	0.77*
CCN(CC)/C(=N\OCc1ccc(Cl)cc1Cl)c1nonc1N	16	0.67*
Clc1ccc(C=NN2CCN(Cc3ccccc3)CC2)c(Cl)c1	8	1
COc1ccc2oc(C(Cl)(Cl)Cl)cc(=O)c2c1	1	0.91
COc1ccc(NC(=O)/C(C#N)=C/c2ccc(F)cc2)cc1	-1	0.93
Cc1ccccc1C(=O)Nc1cccc(Cl)c1	5	0.96
CCOc1ccccc1NC(=O)c1c(NC(=O)Cc2ccccc2)sc2c1CCCCC2	6	1.1
O=C(NC(Cc1ccccc1)C(=O)Nc1ccccc1)OCc1ccccc1 (stereo not given)	5	0.68*
COc1ccc(-c2cc(C(F)(F)F)n3nc(C(=O)Nc4ccccc4C(F)(F)F)cc3n2)cc1	4	1.1
SMILES	NS3h inh CB	Cy5 interf NS3h
COc1ccc(N2C(=O)c3ccc(OCCOc4ccc5c(c4)C(=O)N(c4ccc(OC)cc4)C5=O)cc3C2=O)cc1	2	0.64*
Cc1ccc(NCCC(=O)c2cccc([N+](=O)[O-])c2)cc1Cl	9	1
O=P(CO)(c1ccccc1)c1ccccc1	1	0.97
Cc1cc2ncn(C(=O)c3ccc([N+](=O)[O-])cc3)c2cc1C	7	0.94
COc1ccc(C(=O)Nc2ccc(C(N)=O)cc2)cc1[N+](=O)[O-]	-2	0.78*
O=C(NCC1CCCO1)C(=O)Nc1ccc(F)cc1 (stereo not given)	2	1
O=C(Nc1cccnc1)c1cccc(Cl)c1Cl	13	0.72*
Cc1cccc(N=C2NC(=O)/C(=C\c3ccc(Cl)cc3)S2)c1C	13	1
COc1ccc(C2C(C(=O)OC(C)C)C(=O)CC(C)(O)C2C(=O)OC(C)C)cc1OC (stereo not given)	-2	1
Cc1ccc(NC(=O)C(=O)NCCN2CCN(S(C)(=O)=O)CC2)cc1	9	0.96
O=C(O/C(=C/c1nccn1Cc1ccc(Cl)cc1)c1ccccc1)c1ccccc1	6	1.2*
Cc1ccc(-c2ccccc2)n1-c1ccccc1C(=O)O	7	1.1
COc1ccc(N(CC(=O)NCC(C)C)S(=O)(=O)c2ccc(C)cc2)cc1	4	1
Cc1ccc(-c2nc3cc(NC(=O)C(C)C)ccc3o2)cc1	17	1
CCc1ccc(S(=O)(=O)Nc2cc(Br)c(O)c3ccccc23)cc1	4	0.98
O=C(CSc1nnc(-c2ccc(Cl)cc2Cl)o1)Nc1ccccc1	1	1
COc1ccc(/C(C)=N/N2CCN(Cc3ccc(Cl)cc3)CC2)cc1OC	19	0.68*
CC(C)c1ccc2c(c1)c1c3n2CCNC3CCC1 (stereo not given)	-12	0.89
CN(C)c1ccc(NC(=O)c2cc(Cl)ccc2Cl)cc1	45*	0.99
COc1ccc(NC(=O)CN(c2cccc([N+](=O)[O-])c2)S(=O)(=O)c2ccccc2)c(OC)c1	28	0.7*
Cc1cccc(C2=N/C(=C/c3ccc([N+](=O)[O-])cc3)C(=O)N2c2ccc(O)cc2)c1	15	0.97
O=C(Nc1ccc(Cl)cc1)c1cc([N+](=O)[O-])ccc1Cl	-5	0.95
c1ccc(CCNc2ccnc3cc4ccccc4cc23)cc1	2	0.96
Cc1cc(Nc2ccccc2)n(C(=O)c2ccc([N+](=O)[O-])cc2)n1	10	0.74*
Cc1ccc2oc(-c3cc(NC(=O)C(C)C)ccc3O)nc2c1	-15	1.1
SMILES	NS3h inh CB	Cy5 interf NS3h
COc1ccc(C(=O)N/C(=C\c2ccc(-c3cccc([N+](=O)[O-])c3)o2)C(=O)NCCCN2CCOCC2)cc1	11	0.77*
CC(C)c1nnc(NC(=O)Nc2ccc(Cl)c(Cl)c2)s1	4	0.97
O=C(c1cc2nc(-c3cccs3)cc(C(F)(F)F)n2n1)N1CCc2ccccc2C1	13	0.96
C=CCOc1ccc(/C=C2\SC(=S)N(c3ccc(OC)cc3)C2=O)cc1OC	14	0.73*
COc1ccc(S(=O)(=O)n2cnc(C)c2)cc1	-1	1
Cc1ccc(N2C(=O)/C(=C/c3ccc(F)cc3)SC2=S)cc1C	1	1
CC(=O)N1CCN(c2ccc([N+](=O)[O-])c(NC3CC3)c2)CC1	6	0.9
CN(C)c1ccc(NC(=O)c2ccccc2F)cc1	8	0.99
CCOc1cc(OCC)cc(C(=O)Nc2ccc3oc(-c4cccnc4)nc3c2)c1	-13	1.1
CCN1C(=O)/C(=C\c2cn(-c3ccccc3)nc2-c2ccc(Br)cc2)SC1=S	7	1.1
COc1ccc(N(CC(=O)Nc2ccc(C(=O)N3CCOCC3)cc2)S(=O)(=O)c2ccccc2)cc1	13	0.72*
COC(=O)c1cccc(-c2ccc(C=C3C(=O)N(C)C(=O)N(C)C3=O)o2)c1	7	1.1
Cc1ccc(Cl)cc1NC(=O)c1ccccc1C(F)(F)F	10	0.96
O=C(O)CCCN1C(=O)C(=O)C(=C(O)c2ccccc2)C1/C=C/c1ccccc1 (stereo not given)	-5	0.95
COc1ccc(/C=C/C(=O)Nc2cc(C)ccc2C)cc1	4	0.95
CCOc1ccccc1NC(=O)c1c(NC(=O)C(F)(F)F)sc2c1CCCCC2	33	1.2*
CC12CS(=O)(=O)CC1SC(=S)N2c1ccccc1 (stereo not given)	0	1
CN1C(=O)/C(=C\c2ccc(OCc3ccccc3Cl)cc2)SC1=S	-7	0.93
COc1ccc(N=Cc2ccc(O)c(OC)c2)cc1	11	0.8*
